The values that follow come from PMC5540273 (PLoS ONE, 2017).

Test systems include HCK; HIPK1; HIPK2; HIPK3; HIPK4; HPK1; HUNK; ICK; IGF1R; INSRR; INSR; IRAK1; IRAK3; IRAK4; ITK.
Holding throughout (conditions): concentration: 1 μM, replicates: in singlicate; n = 1
In the next test the test system is T1, HASPIN.
T1 construct: gene GSG2

A further test concerns T2, IKK-alpha.
T2 construct: gene CHUK

Another test concerns T3, IKK-beta.
T3 construct: gene IKBKB

The subject of a further test is T4, IKK-epsilon.
T4 construct: gene IKBKE

Test [1] deals with JAK1(JH1domain-catalytic).
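Note: KINOMEscan kinase panel screen.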

As to `CCc1ccc(-c2ccc3c(c2)-c2c(cnn2C)S(=O)(=O)N3C)cc1`, the “%Inh” value in the test on HASPIN came out at 0%; in the test on HCK, 0%; in the test on HIPK1, 0%; in the test on HIPK2 it was 0%; with HIPK3, 11%; with HIPK4 it was 8%. Besides, the “%Inh” value in the test on HPK1 is reported as 17%; with HUNK, 0%; in the test with ICK, 4%; with IGF1R, 4%; with IKK-alpha it was 0%; in the test on IKK-beta, 7%. Moreover, the “%Inh” value amounted to 0% in the test with IKK-epsilon; 7% in the test with INSRR; 0% in the test on INSR; 0% in the test with IRAK1; 11% in the test with IRAK3; 0% in the test with IRAK4. In addition, the entries for the “%Inh” value (in the test with ITK; in [1]) were 2% and 0%, respectively.

Consider `Oc1cc(Nc2ccnc3cc(I)ccc23)ccc1F` [GW552771], for which the “%Inh” value is recorded as 28% with HASPIN; 76% with HCK; 42% in the test on HIPK1; 59% with HIPK2; 20% in the test with HIPK3; 10% in the test with HIPK4. For the same compound, the “%Inh” value in the test with HPK1 came out at 37%; with HUNK it was 2%; in the test with ICK, 0%; with IGF1R, 0%; with IKK-alpha, 31%; in the test with IKK-beta it was 19%. The “%Inh” value turned out to be 0% in the test with IKK-epsilon; 0% in the test with INSRR; 0% in the test on INSR; 50% with IRAK1; 25% in the test with IRAK3; 11% in the test with IRAK4. For the same compound, the “%Inh” value is listed as 0% in the test with ITK and 4% in test [1].

In the case of `Cc1ccc(C(=O)Nc2ccc(Nc3ccnc4cc(-c5nccs5)ccc34)cc2O)cc1.Cl` [GW494702], the “%Inh” value came out at 82% in the test with HASPIN; 93.4% in the test on HCK; 0% with HIPK1; 37% in the test on HIPK2; 1% in the test with HIPK3; 0% in the test on HIPK4. The “%Inh” value was determined as 1% with HPK1; 30% with HUNK; 28% in the test with ICK; 0% in the test on IGF1R; 20% in the test with IKK-alpha; 7% in the test with IKK-beta. Besides, the “%Inh” value in the test with IKK-epsilon worked out at 0%; in the test on INSRR, 1%; in the test with INSR it was 100%; with IRAK1, 22%; in the test on IRAK3, 2%; with IRAK4 it was 5%. The “%Inh” value (in the test with ITK; in test [1]) was 0% in each case.

For the compound `COc1ccc(CNC(=O)NC2CCN(c3ccnc(Nc4ccc(F)cc4)n3)CC2)cc1` [GSK1379788], the “%Inh” value in the test on HASPIN turned out to be 6%; in the test with HCK, 0%; in the test with HIPK1 it was 0%; with HIPK2 it was 0%; in the test with HIPK3, 9%; in the test on HIPK4, 0%. The “%Inh” value in the test with HPK1 is 37%; with HUNK, 14%; with ICK, 0%; in the test on IGF1R it was 0%; in the test on IKK-alpha, 1%; in the test with IKK-beta, 0%. Further, the “%Inh” value is recorded as 11% with IKK-epsilon; 0% with INSRR; 0% in the test with INSR; 17% in the test with IRAK1; 24% with IRAK3; 0% with IRAK4. Besides, the entries for the “%Inh” value (in the test with ITK; in test [1]) were 0% and 11%, respectively.

As to `CN(c1ccc(NC(=O)Nc2cc(C(F)(F)F)ccc2F)cc1)c1ccnc(Nc2ccc(S(N)(=O)=O)cc2)n1` [GW809893], the “%Inh” value in the test with HASPIN turned out to be 2%; with HCK, 98.3%; in the test with HIPK1, 59%; in the test on HIPK2 it was 64%; with HIPK3, 84%; in the test on HIPK4 it was 99.1%. Further, the “%Inh” value was 99.4% in the test on HPK1; 15% in the test with HUNK; 21% in the test with ICK; 0% with IGF1R; 82% in the test with IKK-alpha; 44% with IKK-beta. The “%Inh” value with IKK-epsilon stood at 7%; in the test with INSRR it was 13%; with INSR, 15%; in the test with IRAK1, 49%; in the test with IRAK3, 51%; in the test with IRAK4, 6%. Also, the “%Inh” value in the test with ITK is 59%; in test [1], 95.3%.

With `O=C(Nc1n[nH]c2nc(-c3ccc(O)cc3)ccc12)C1CC1` [SB-710363], the “%Inh” value in the test with HASPIN amounted to 36%; with HCK it was 35%; in the test on HIPK1 it was 94.4%; in the test with HIPK2 it was 91.8%; in the test with HIPK3, 90.5%; in the test on HIPK4, 21%. For the same compound, the “%Inh” value in the test on HPK1 was 17%; in the test with HUNK, 0%; in the test with ICK, 98.5%; with IGF1R it was 0%; in the test with IKK-alpha, 0%; in the test with IKK-beta, 0%. The “%Inh” value is recorded as 7% with IKK-epsilon; 0% in the test on INSRR; 0% with INSR; 0% in the test on IRAK1; 0% in the test on IRAK3; 0% in the test on IRAK4. The “%Inh” value in the test with ITK is 0%; in test [1], 6%.

For `COc1cccc(C(=O)Nc2cccc(Oc3ccc4nc(NC(=O)C5CC5)cn4n3)c2)c1`, the “%Inh” value in the test with HASPIN stood at 0%; in the test with HCK, 98.1%; with HIPK1, 37%; in the test with HIPK2, 0%; with HIPK3 it was 0%; with HIPK4, 15%. The “%Inh” value is 42% with HPK1; 12% in the test on HUNK; 0% with ICK; 0% in the test with IGF1R; 0% in the test with IKK-alpha; 2% with IKK-beta. Further, the “%Inh” value worked out at 0% in the test on IKK-epsilon; 0% in the test on INSRR; 0% in the test on INSR; 0% in the test with IRAK1; 37% in the test on IRAK3; 0% in the test on IRAK4. For the same compound, the “%Inh” value worked out at 20% with ITK and 15% in [1].

For `COc1cc(Nc2nccc(N3CCC(NC(=O)Nc4cccc(C(C)=O)c4)C3)n2)cc(OC)c1OC` (stereo not drawn) [GSK1379753], the “%Inh” value with HASPIN is listed as 0%; with HCK, 0%; in the test on HIPK1, 0%; with HIPK2, 0%; in the test with HIPK3 it was 3%; in the test with HIPK4, 0%. The “%Inh” value with HPK1 came out at 55%; with HUNK, 0%; with ICK, 11%; in the test on IGF1R, 0%; in the test on IKK-alpha it was 0%; in the test with IKK-beta, 10%. For the same compound, the “%Inh” value turned out to be 20% with IKK-epsilon; 0% in the test on INSRR; 1% with INSR; 77% in the test with IRAK1; 86% in the test with IRAK3; 40% with IRAK4. Moreover, the “%Inh” value with ITK turned out to be 34%; in test [1] it was 0%.

Take `CCCCc1nn2ncccc2c1-c1ccnc(Nc2ccc(N3CCN(C)CC3)cc2)n1` [GW684941]: the “%Inh” value is 25% in the test with HASPIN; 73% in the test on HCK; 24% in the test on HIPK1; 0% with HIPK2; 32% with HIPK3; 71% with HIPK4. Besides, the “%Inh” value in the test with HPK1 came to 61%; in the test on HUNK, 0%; in the test on ICK, 17%; in the test on IGF1R it was 16%; in the test on IKK-alpha, 41%; in the test on IKK-beta it was 23%. The “%Inh” value with IKK-epsilon amounted to 16%; in the test with INSRR, 21%; in the test on INSR, 36%; with IRAK1, 94.9%; in the test with IRAK3 it was 79%; with IRAK4, 43%. For the same compound, the “%Inh” value in the test with ITK came to 5%; in [1], 0%.
